Targets with a hit are over-represented here; the source holds about 7,900 in all. About 0.6% of all pairs of compound and target were hits. A number with no mark means an inactive call.
What was measured:
Test in all cases: log2 fold change, soluble protein after heating vs DMSO (PISA); higher = thermal stabilisation; K562 cells, 10 uM, 30 min; active = over 0.2 and 3.5 SD of the protein, either way, in both replicates (recomputed)
[1] = compound: CS(=O)(=O)c1ccc(-c2cnc(N)c(C(=O)Nc3ccccc3)n2)cc1
How it was run: (§1)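 Aliquots of K562 cells (2×10^6 cells/mL) treated with 10 μM compound for 30 min were heated for 3 min over 48°C-58°C. After pooling and extraction in PBS with 0.5% NP-40 at 4°C, soluble protein from a 21,000xg, 90 min spin was quantified by TMTpro 16plex LC-MS/MS with channel sums equalised. Thermal stability is expressed against control samples, from duplicates, as a log2 fold change.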

[2] = compound: C[C@@H](Oc1cc(-c2cnn(C3CCNCC3)c2)cnc1N)c1c(Cl)ccc(F)c1Cl [crizotinib]
How it was run: as §1

[3] = compound: C[C@@H]1COCCN1C2=NC(=NC(=C2)C3(CC3)S(=O)(=O)C)C4=C5C=CNC5=CC=C4
How it was run: as §1

[4] = compound: C[C@H](C1=CC=C(C=C1)C(=O)NC2=C3C=CNC3=NC=C2)N
How it was run: as §1

[5] = compound: C[C@H](Nc1ncnc2nc[nH]c12)c1cc2cccc(Cl)c2c(=O)n1-c1ccccc1 [duvelisib]
How it was run: as §1

[6] = compound: Cc1cc(Nc2cc(CN3CCOCC3)c3nc(C)c(Cc4ccc(Cl)cc4F)n3n2)n[nH]1 [gandotinib]
How it was run: as §1

[7] = compound: Cc1cc(Nc2cc(N3CCN(C)CC3)nc(Sc3ccc(NC(=O)C4CC4)cc3)n2)n[nH]1 [tozasertib]
How it was run: as §1

[8] = compound: Cc1cc(SCc2sc(-c3ccc(C(F)(F)F)cc3)nc2C)ccc1OCC(=O)O
How it was run: as §1

[9] = compound: Cc1ccc(-n2nc(C(C)(C)C)cc2NC(=O)Nc2ccc(OCCN3CCOCC3)c3ccccc23)cc1 [doramapimod]
How it was run: as §1

[10] = compound: Cc1ccc(C(=O)N(CCCN)[C@@H](c2nc3cc(Cl)ccc3c(=O)n2Cc2ccccc2)C(C)C)cc1 [ispinesib]
How it was run: as §1

[11] = compound: Cc1ccc(NC(=O)c2ccc(CN3CC[C@H](N(C)C)C3)c(C(F)(F)F)c2)cc1Nc1nccc(-c2cncnc2)n1 [bafetinib]
How it was run: as §1

[12] = compound: Cc1cccc(CC(=O)N2CCc3c2ccc(-c2cn(C)c4ncnc(N)c24)c3F)n1
How it was run: as §1

[13] = compound: Cc1cn(-c2cc(NC(=O)c3ccc(C)c(Nc4nccc(-c5cccnc5)n4)c3)cc(C(F)(F)F)c2)cn1 [nilotinib]
How it was run: as §1

[14] = compound: Cc1nc(Nc2n[nH]c3c2CN(C(=O)N[C@H](CN(C)C)c2ccccc2)C3(C)C)c2sccc2n1
How it was run: as §1

[15] = compound: Cc1nc(Nc2ncc(C(=O)Nc3c(C)cccc3Cl)s2)cc(N2CCN(CCO)CC2)n1 [dasatinib]
How it was run: as §1

[16] = compound: Cc1ncc(-c2ccnc(Nc3ccc(S(C)(=O)=O)cc3)n2)n1C(C)C
How it was run: as §1

[17] = compound: Cn1cc(-c2ccc3c(c2)CCN3C(=O)Cc2cccc(C(F)(F)F)c2)c2c(N)ncnc21
How it was run: as §1

[18] = compound: Cn1cc(-c2ccc3nnc(C(F)(F)c4ccc5ncccc5c4)n3n2)cn1
How it was run: as §1

[19] = compound: Cn1cncc1[C@@](N)(c1ccc(Cl)cc1)c1ccc2c(c1)c(-c1cccc(Cl)c1)cc(=O)n2C [tipifarnib]
How it was run: as §1

[20] = compound: FC(F)(F)c1ccc(/C=C/c2nc(COc3ccc(CCCCn4ccnn4)cc3)co2)cc1 [mubritinib]
How it was run: as §1

Chain of UniProt P49792 (P49792 whole entry, looked up): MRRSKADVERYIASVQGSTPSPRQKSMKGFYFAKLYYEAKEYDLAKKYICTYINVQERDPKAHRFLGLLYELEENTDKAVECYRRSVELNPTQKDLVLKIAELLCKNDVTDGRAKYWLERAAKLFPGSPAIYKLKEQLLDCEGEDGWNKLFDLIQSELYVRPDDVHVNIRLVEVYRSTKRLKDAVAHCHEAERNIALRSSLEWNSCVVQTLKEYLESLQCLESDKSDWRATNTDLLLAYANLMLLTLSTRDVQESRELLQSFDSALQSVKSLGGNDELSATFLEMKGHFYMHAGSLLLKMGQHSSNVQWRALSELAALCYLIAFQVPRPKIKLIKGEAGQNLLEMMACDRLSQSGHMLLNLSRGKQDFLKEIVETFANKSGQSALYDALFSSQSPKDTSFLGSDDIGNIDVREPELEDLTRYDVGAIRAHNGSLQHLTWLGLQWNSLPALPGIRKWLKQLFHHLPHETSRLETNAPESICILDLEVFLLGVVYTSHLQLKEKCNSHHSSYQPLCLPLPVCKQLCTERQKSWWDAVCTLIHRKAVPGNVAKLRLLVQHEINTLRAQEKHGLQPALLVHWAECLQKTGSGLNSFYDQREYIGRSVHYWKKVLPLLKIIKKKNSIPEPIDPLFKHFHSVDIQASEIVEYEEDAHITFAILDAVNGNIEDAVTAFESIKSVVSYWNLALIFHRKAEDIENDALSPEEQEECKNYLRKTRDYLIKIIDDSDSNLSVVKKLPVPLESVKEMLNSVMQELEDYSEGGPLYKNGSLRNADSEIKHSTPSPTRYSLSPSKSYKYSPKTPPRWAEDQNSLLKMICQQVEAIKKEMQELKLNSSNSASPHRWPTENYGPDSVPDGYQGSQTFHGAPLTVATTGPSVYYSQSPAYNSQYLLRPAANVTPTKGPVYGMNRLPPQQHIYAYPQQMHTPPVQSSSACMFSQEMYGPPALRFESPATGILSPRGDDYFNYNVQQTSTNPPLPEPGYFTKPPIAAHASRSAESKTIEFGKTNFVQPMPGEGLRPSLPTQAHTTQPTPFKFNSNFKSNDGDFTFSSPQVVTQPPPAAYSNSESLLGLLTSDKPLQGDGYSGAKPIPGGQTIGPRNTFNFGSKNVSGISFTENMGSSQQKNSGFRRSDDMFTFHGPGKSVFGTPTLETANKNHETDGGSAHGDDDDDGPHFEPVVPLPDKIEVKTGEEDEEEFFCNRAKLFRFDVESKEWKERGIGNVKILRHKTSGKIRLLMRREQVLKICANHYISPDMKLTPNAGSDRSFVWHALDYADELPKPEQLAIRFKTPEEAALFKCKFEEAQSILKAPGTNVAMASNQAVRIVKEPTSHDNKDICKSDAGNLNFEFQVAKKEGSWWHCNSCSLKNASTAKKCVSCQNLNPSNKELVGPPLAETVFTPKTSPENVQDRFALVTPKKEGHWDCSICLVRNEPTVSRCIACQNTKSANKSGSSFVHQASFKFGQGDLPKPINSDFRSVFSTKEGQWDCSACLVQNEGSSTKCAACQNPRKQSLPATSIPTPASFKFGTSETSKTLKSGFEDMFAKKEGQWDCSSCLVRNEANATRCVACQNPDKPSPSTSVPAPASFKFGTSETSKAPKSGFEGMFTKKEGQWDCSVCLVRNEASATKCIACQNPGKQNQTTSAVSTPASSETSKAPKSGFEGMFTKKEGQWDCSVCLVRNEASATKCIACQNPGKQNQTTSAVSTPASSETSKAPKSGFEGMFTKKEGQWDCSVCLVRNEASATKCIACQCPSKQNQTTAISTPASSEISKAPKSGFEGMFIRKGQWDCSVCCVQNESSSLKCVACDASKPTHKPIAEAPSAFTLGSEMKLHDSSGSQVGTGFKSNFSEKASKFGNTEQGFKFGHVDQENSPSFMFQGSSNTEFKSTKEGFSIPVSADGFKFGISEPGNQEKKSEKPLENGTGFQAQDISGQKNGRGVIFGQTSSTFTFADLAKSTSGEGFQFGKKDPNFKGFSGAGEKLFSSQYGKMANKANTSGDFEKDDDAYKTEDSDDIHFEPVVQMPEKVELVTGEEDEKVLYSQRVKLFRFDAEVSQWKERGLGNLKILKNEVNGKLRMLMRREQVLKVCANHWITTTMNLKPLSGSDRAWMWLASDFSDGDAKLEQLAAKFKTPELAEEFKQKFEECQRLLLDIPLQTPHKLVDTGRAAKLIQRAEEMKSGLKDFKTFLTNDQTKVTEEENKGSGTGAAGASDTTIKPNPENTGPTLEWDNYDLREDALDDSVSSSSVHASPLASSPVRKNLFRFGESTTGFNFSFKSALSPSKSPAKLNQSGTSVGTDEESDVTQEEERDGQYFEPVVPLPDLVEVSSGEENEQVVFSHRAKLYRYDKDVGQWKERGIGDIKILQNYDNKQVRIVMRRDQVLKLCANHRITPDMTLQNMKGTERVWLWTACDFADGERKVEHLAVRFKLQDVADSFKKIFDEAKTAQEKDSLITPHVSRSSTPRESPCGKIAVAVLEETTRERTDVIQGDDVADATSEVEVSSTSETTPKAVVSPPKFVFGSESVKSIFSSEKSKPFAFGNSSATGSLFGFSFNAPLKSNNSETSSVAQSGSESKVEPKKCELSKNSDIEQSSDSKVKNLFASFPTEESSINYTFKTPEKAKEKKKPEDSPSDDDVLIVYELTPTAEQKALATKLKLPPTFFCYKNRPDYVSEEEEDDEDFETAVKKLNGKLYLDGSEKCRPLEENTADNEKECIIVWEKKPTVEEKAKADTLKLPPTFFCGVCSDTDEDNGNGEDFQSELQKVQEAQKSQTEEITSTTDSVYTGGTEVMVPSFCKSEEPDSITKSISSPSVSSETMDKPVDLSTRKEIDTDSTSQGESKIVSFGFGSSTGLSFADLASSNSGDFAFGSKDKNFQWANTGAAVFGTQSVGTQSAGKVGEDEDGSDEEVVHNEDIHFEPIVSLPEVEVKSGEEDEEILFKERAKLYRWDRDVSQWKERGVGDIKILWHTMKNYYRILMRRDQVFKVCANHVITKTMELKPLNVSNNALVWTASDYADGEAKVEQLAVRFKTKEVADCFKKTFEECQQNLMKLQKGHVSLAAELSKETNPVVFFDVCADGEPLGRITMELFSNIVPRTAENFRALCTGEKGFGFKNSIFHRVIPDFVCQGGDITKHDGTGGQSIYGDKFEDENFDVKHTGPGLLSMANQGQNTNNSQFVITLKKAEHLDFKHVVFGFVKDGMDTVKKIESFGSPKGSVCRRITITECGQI
Chain of UniProt Q96IZ7 (Q96IZ7 whole entry, looked up): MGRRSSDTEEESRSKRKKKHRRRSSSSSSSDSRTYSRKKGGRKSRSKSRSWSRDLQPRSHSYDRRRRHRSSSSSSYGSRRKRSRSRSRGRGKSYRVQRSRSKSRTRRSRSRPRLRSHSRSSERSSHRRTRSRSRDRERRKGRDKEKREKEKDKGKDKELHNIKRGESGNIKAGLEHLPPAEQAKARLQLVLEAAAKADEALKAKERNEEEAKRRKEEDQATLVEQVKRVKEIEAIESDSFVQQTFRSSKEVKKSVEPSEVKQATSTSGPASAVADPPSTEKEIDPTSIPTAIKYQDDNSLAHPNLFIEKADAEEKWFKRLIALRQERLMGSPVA
Chain of UniProt Q9UKM9 (Q9UKM9 whole entry, looked up): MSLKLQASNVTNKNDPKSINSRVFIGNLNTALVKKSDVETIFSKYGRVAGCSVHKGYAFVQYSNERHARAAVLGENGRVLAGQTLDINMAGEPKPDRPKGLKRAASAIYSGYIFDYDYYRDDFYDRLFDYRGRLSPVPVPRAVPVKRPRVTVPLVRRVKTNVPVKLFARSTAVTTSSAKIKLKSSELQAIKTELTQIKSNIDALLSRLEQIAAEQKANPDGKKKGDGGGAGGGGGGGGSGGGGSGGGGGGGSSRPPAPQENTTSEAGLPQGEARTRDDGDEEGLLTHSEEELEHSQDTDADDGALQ
Chain of UniProt Q9NR46 (Q9NR46 whole entry, looked up): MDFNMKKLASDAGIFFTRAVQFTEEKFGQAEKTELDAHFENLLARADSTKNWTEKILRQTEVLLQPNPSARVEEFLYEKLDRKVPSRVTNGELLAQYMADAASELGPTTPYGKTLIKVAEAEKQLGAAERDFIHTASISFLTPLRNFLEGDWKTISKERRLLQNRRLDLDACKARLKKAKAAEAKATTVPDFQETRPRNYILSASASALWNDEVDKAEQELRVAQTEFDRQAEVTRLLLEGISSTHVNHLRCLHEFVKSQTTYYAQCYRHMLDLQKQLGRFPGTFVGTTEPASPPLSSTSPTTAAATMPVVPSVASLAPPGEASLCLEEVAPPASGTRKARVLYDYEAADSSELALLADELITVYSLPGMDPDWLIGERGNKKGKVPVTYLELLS

Target | log2 fold change [1] | log2 fold change [2] | log2 fold change [3] | log2 fold change [4] | log2 fold change [5] | log2 fold change [6] | log2 fold change [7] | log2 fold change [8] | log2 fold change [9] | log2 fold change [10] | log2 fold change [11] | log2 fold change [12] | log2 fold change [13] | log2 fold change [14] | log2 fold change [15] | log2 fold change [16] | log2 fold change [17] | log2 fold change [18] | log2 fold change [19] | log2 fold change [20]
RBM8A (UniProt Q9Y5S9) | 0.012 | 0.287 (active) | 0.007 | 0.025 | 0.019 | 0.069 | -0.015 | 0.025 | -0.078 | 0.099 | -0.013 | -0.014 | -0.047 | -0.063 | 0.001 | 0.126 | -0.02 | 0.065 | 0.019 | 0.013
SKP1 (UniProt P63208) | -0.052 | 0.027 | -0.039 | -0.19 | -0.054 | -0.035 | 0.001 | 0.038 | -0.096 | 0.089 | -0.003 | 0.289 (active) | 0.024 | -0.011 | 0.007 | 0.012 | 0.047 | -0.017 | -0.06 | -0.001
SH3GLB2 (UniProt Q9NR46) | 0.031 | -0.104 | -0.101 | 0.013 | -0.022 | -0.183 | 0.014 | 0.073 | 0.013 | -0.052 | -0.029 | 0.044 | -0.051 | -0.15 | -0.147 | -0.066 | 0.006 | -0.1 | -0.091 | 0.098
RB1CC1 (UniProt Q8TDY2) | 0.062 | 0.041 | -0.006 | 0.033 | -0.006 | 0.132 | -0.013 | 0.011 | 0.037 | -0.02 | -0.037 | 0.014 | 0.009 | 0.078 | -0.103 | -0.012 | 0.029 | 0.017 | -0.069 | 0.026
RSRC1 (UniProt Q96IZ7) | 0.007 | -0.059 | 0.027 | -0.386 (active) | 0.086 | 0.176 | -0.079 | -0.034 | 0.051 | 0.037 | 0.042 | -0.05 | 0.06 | -2.01 (active) | 0.028 | -0.024 | 0.003 | -0.021 | 0.038 | 0.012
RALY (UniProt Q9UKM9) | -0.149 | -0.068 | -0.138 | 0.316 | -0.161 | 0.098 | 0.051 | 0.043 | 0.01 | -0.082 | 0.077 | -0.069 | -0.029 | 0.051 | 0.249 | -0.151 | -0.596 | -0.011 | -0.118 | -0.257
RANBP2 (UniProt P49792) | -0.016 | 0.009 | -0.011 | 0.103 | 0.065 | -0.066 | 0.013 | -0.003 | 0.043 | -0.031 | -0.092 | 0.197 | -0.05 | 0.087 | -0.011 | -0.043 | -0.047 | -0.051 | -0.036 | -0.073
SDCBP (UniProt O00560) | -0.003 | -0.216 | 0.101 | -0.043 | -0.008 | 0.094 | 0.048 | 0.086 | -0.006 | -0.361 (active) | -0.229 | 0.038 | 0.015 | -0.021 | -0.12 | 0 | -0.076 | -0.058 | 0.018 | 0.025
RPS21 (UniProt P63220) | -0.053 | 0.141 | -0.108 | 0.044 | -0.001 | 0.048 | -0.005 | -0.004 | -0.022 | 0.015 | 0.087 | -0.057 | 0.011 | 0.072 | 0.1 | -0.012 | -0.009 | -0.004 | 0.017 | 0.002
RAD50 isoform 2 (UniProt Q92878) | 0.031 | 0.064 | 0.044 | -0.039 | 0.02 | -0.017 | 0.029 | 0.021 | -0.023 | 0.033 | -0.015 | 0.009 | -0.039 | -0.112 | -0.089 | -0.016 | 0.023 | 0.042 | -0.017 | 0.063
RALA (UniProt P11233) | 0.026 | 0.112 | 0.088 | -0.097 | -0.046 | -0.001 | 0.016 | -0.009 | -0.009 | 0.03 | -0.026 | 0.178 | 0.064 | -0.012 | 0.027 | -0.026 | 0.014 | 0.043 | -0.06 | 0.015
RABGAP1L isoform 3 (UniProt Q5R372) | -0.018 | 0.005 | -0.004 | -0.138 | -0.013 | -0.018 | -0.011 | 0.05 | 0.052 | 0.046 | -0.045 | 0.024 | -0.031 | -0.001 | -0.038 | -0.037 | -0.005 | 0.013 | 0.016 | -0.001
